In the library only some 12% were active in any assay of this set; here they are far more common.
G9a block: inhibitors of human histone lysine methyltransferase G9a; 350,000 tested, 8.8% active; Q96KQ7; Potency, µM (series often up to 102 µM), for the others: at the top dose activity, negative = inhibition, actives largely listed as inhibitors; AID 504332; G9a H3K9 monomethylation, AlphaScreen, 2 h; note: % is set by controls: 0 for no effect and ±100 for the full control effect; nearly all actives have a fitted effect of over 75% in size
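Methyltransferase reactions run at room temperature for 2 h (20 nM enzyme, 500 nM biotin-H3K9 peptide, 20 uM SAM) after a 15 min compound preincubation; product detected by AlphaScreen beads and anti-H3K9me1 antibody.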
JMJD2A Tudor inh: inhibitors of human JMJD2A Tudor domain | 390,000 tested, 4.4% active | AID 504339 | O75164 | Potency, µM (top dose mostly 114 µM), inactives show at the highest dose activity change, negative = inhibition, actives largely listed as inhibitors | AlphaScreen JMJD2A-Tudor / H3K4me3 peptide binding; note: % is set by controls: 0 for no effect and ±100 for the full control effect; nearly all actives have a fitted effect of over 50% in size
Target sequence (O75164 whole entry, looked up, the tested form may be a part): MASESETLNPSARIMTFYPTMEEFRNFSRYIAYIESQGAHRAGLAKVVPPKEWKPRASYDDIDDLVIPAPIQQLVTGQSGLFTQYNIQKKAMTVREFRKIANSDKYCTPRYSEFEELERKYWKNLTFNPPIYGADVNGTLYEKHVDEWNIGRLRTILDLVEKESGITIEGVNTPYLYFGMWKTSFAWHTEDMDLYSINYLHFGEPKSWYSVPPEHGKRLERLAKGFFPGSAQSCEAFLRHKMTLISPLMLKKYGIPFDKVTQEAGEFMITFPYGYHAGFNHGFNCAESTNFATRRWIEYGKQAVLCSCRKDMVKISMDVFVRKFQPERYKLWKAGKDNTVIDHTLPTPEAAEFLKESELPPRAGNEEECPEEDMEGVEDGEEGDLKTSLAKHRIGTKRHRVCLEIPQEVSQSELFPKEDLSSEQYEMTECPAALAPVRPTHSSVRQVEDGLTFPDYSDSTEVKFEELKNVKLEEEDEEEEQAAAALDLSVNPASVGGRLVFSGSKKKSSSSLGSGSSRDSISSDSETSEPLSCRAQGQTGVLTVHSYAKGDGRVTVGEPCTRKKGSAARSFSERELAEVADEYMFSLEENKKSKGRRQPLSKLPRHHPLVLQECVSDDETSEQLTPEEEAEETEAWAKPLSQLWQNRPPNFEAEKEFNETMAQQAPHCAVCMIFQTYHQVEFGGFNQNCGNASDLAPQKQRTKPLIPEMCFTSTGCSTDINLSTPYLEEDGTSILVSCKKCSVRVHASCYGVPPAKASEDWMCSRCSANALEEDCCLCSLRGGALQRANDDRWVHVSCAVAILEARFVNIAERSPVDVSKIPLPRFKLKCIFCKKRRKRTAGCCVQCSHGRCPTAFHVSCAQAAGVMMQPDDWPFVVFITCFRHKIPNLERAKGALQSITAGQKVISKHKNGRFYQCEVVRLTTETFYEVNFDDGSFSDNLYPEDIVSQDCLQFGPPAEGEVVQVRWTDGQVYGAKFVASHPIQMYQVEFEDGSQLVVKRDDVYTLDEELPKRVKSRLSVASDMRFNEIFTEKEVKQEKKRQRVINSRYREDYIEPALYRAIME
HP1b chromo inh: inhibitors of HP1-beta chromodomain binding to methylated histone tails; Potency, µM (series often up to 114 µM), without a hit: at the highest dose activity change, negative = inhibition, usual class: inhibitors; 390,000 tested, 0.56% active; AlphaScreen HP1-beta / biotin-H3K9me3 peptide binding; note: nearly all actives have a fitted effect of over 70% in size
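HP1-beta protein (50 nM final) preincubated 30 min at room temperature with biotinylated H3(1-18)K9me3 peptide (50 nM) in PBS pH 7.4, 0.01% Tween-20, then compound added for 30 min. AlphaScreen streptavidin donor/nickel chelate acceptor beads (10 ug/mL final), 30 min dark, luminescence read.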
BAZ2B inh: blocks human BAZ2B. AID 504333. 360,000 tested, 4.4% active. Q9UIF8. Potency, µM (titrated, usually from 114 µM), for inactives: at the top dose activity change, negative = inhibition, most hits filed as inhibitors. AlphaScreen BAZ2B-H3K14Ac peptide displacement; note: % is set by controls: 0 for no effect and ±100 for the full control effect; nearly all actives have a fitted effect of over 60% in size
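AlphaScreen displacement of biotin-H3(5-23)K14Ac peptide (50 nM final) from BAZ2B (50 nM final) in PBS pH 7.4, 0.01% Tween-20; complex preformed 30 min RT, then compounds (top 110 uM) 30 min RT, beads 20 min dark.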
Sfp PPTase inh: Sfp phosphopantetheinyl transferase inhibition | Q9F4F7 | Biochemical Sfp PPTase activity, qHTS | Potency, µM, for inactives: largest response in the series, negative = inhibition, hits mostly inhibitors | 310,000 tested, 3.5% active | AID 1490;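 note: the enzyme is Sfp with the accession as filed and its product quenches rhodamine fluorescence; 0% = enzyme reaction without inhibitor and -100% = no enzyme wells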
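Fluorescence-quenching assay: 15 nM Sfp-PPTase preincubated 15 min at room temperature with compound, then 5 uM rhodamine-CoA and 12.5 uM BHQ-2-labelled YbbR peptide added. Fluorescence (ex 525/em 598 nm) read at start and after 30 min; difference gives rate.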
Active calls of the source: *; ? = inconclusive; / = no result given; [ ] = remark or other dose. Calls come from the whole dose curve; as a rule, active = well fitted curve in the direction sought with a large enough effect; inconclusive = small, poorly fitted or top-dose-only effect, or another doubt; inactive = no such curve, though single readings can be large; an effect the other way counts as inactive or inconclusive. Potency is the fitted concentration of half-maximal effect.

SMILES | G9a block | JMJD2A Tudor inh | HP1b chromo inh | BAZ2B inh | Sfp PPTase inh
Cc1c(C#N)c(O)n(C)c(=O)c1N=Nc1ccc(S(N)(=O)=O)cc1 | -11%[59 µM] | -27% | 9% | -38% | 8%
CCCn1c(C2CCCN2c2nc(-c3ccc(C)cc3)cs2)nc2ccccc21 (centres undefined) | 40µM* | -28% | -11% | ? | 50µM*
CCC(C)N(CCNC(=O)CC1Oc2ccccc2NC1=O)C1CCCCC1 (centres undefined) | 50µM* | -7% | 58% | 8% | 4%
COc1ccc(C2=NN(C(=O)CN3CCCCC3)C(c3ccc(C)cc3)C2)cc1 (centres undefined) | 26%[12.7 µM] | -35% | 5% | -22% | 22%
CCOC(=O)CN1C(=O)S/C(=C/c2ccc(O)c([N+](=O)[O-])c2)C1=O | -8%[59 µM] | -31% | -11% | ? | -24%
Cc1cc(C)cc(C(=O)N[C@@H](C)C(=O)N2CCC3(CC2)NCCc2[nH]cnc23)c1 | / | -25% | 0% | -10% | 9%
[O-]/C(=C(\C(=S)NCCN1CCOCC1)[n+]1ccccc1)c1ccc(Cl)s1 | 25µM* | -31% | -4% | ? | 3%
COc1cc2c(cc1OC)C(c1ccsc1)CC(=O)N2 (centres undefined) | -24%[12.7 µM] | -20% | 9% | -19% | 7%
COCCn1c(=O)c(-c2cccs2)nc2cnc(OCc3ccccc3)nc21 | 6%[12.7 µM] | / | / | / | 11%
CCCN(CCC)CC(=O)NCC1(c2ccccc2)CCOCC1 | 22%[59 µM] | -15%[57.1 µM] | 38% | 0% | 21%
C=CCNc1nc(C(=O)OCC(=O)Nc2cccc(SC)c2)cs1 | 56µM* | ? | 1% | 79µM* | /
CCOC(CNC(=O)c1ccc2c(c1)ncn2-c1ccccc1OC)OCC | 15% | -5% | 72% | -3% | 12%
CN(C)S(=O)(=O)c1cccc(NC(=O)c2ccc(S(=O)(=O)N3CCCCC3)cc2)c1 | ? | 89µM* | 19% | 7% | /
Cc1ccc(S(=O)(=O)NCC2CCC(C(=O)NCc3cccs3)CC2)cc1 (centres undefined) | -7% | -15% | ? | -6% | 5%
OC(CN1CCOCC1)C12CC3CC(CC(C3)C1)C2 (centres undefined) | 22%[59 µM] | -5% | 13% | 9% | 17%
COc1cc(NC(=O)c2ccc3c(c2)OCO3)ccc1NC(=O)C(C)C | -6% | 79µM* | ? | -1% | 11%
O=C(O)c1cccc(NS(=O)(=O)c2cccc(C(=O)Nc3ccccc3[N+](=O)[O-])c2)c1 | 0% | -9% | 21% | 3% | -2%
NC(=S)Nc1nc2ccccc2[nH]c1=O | 7.9µM* | / | / | ? | ?
Clc1ccc2[nH]c3c(c2c1)CCc1cn[nH]c1-3 | 35µM* | 79µM* | ? | ? | 13%
Cc1nn(-c2ccccc2)c(C)c1S(=O)(=O)O | 45µM* | -18% | 22% | ? | 24%
O=c1c2ccccc2nc(N/N=C/c2ccc(O)cc2)n1O | ? | -13% | -9% | 2% | 35µM*
CC(=O)c1cccc(NC(=O)c2cc(=O)[nH]c3ccccc23)c1 | 45µM* | -4% | 53% | -17% | -7%
CC(C)COc1cccc(C(=O)NC(=S)NCc2cccnc2)c1 | 45µM* | ? | -16% | -35% | 11%
Cc1c(C)n(CC(O)CN2CCCCCC2)c2ccccc12 (centres undefined) | 35µM* | ? | -8% | ? | 10%
CCN1C(=O)[C@H]2[C@@H](c3ccc(-c4ccc(F)cc4)c(OC)c3)N[C@@](C)(C(=O)OC)[C@H]2C1=O | ? | ? | 26% | 56µM* | /
SMILES | G9a block | JMJD2A Tudor inh | HP1b chromo inh | BAZ2B inh | Sfp PPTase inh
Cc1ccc(C2(CCNCc3ccc(N(C)C)cc3)CCOC(C(C)C)C2)cc1 (centres undefined) | ? | 40µM* | ? | 35µM* | 14%
CCC(C)NCCOc1ccc(C)cc1[N+](=O)[O-] (centres undefined) | 11µM* | 0.79µM* | ? | 40µM* | -18%
CN(C)CCCN(C(=O)c1nc2ccccc2s1)c1nc2ccc(F)cc2s1 | / | -1% | 47% | / | /
CCc1nc2sc3c(=O)[nH]cnc3c2c2c1CSC(C)(C)C2 | 2.2µM* | -33% | 16% | ? | 45µM*
c1ccc(-c2nc(-c3ccco3)cs2)nc1 | ? | -36% | -26% | 6% | 45µM*
O=Cc1cc2cc3c(cc2nc1Cl)OCCO3 | -3% | -2% | 59% | -2% | 2%
CCOc1ccc(C(=O)c2cn(CC(=O)Nc3ccc(C)c(Cl)c3)c3ccc(OCC)cc3c2=O)cc1 | 13%[59 µM] | -3% | 41% | 5% | /
S=c1[nH]nc(-c2cccc3ccccc23)n1-c1cccnc1 | -127%[59 µM] | 20µM* | 11% | -5% | -17%
Cc1nc2c(Cl)cccc2[nH]1 | 56µM* | 13% | 18% | 7% | 18%

Source: PubChem BioAssay
